Test results: PubChem BioAssay (NCATS)
Values joined by “and” are separate entries in the source; they are usually repeats but may differ in a detail not shown here. Equal values may be shown once. Results filed as inconclusive are left out. Active and inactive are the calls of the source. Unless noted, calls come from the whole dose curve; as a rule, active = well fitted curve in the direction sought with a large enough effect; inconclusive = small, poorly fitted or top-dose-only effect, or another doubt; inactive = no such curve, though single readings can be large; an effect the other way counts as inactive or inconclusive.

Key:
[1] = target: Lysosomal acid glucosylceramidase (Homo sapiens) (UniProt P04062); assay: Glucocerebrosidase-p2 (AID 348; in the data active = potency below about 10 µM; note: potency is the fitted concentration of half-maximal effect); settings: purified GBA, blue fluorogenic substrate, 40 min
Chain of Lysosomal acid glucosylceramidase (Homo sapiens) (P04062 whole entry, looked up): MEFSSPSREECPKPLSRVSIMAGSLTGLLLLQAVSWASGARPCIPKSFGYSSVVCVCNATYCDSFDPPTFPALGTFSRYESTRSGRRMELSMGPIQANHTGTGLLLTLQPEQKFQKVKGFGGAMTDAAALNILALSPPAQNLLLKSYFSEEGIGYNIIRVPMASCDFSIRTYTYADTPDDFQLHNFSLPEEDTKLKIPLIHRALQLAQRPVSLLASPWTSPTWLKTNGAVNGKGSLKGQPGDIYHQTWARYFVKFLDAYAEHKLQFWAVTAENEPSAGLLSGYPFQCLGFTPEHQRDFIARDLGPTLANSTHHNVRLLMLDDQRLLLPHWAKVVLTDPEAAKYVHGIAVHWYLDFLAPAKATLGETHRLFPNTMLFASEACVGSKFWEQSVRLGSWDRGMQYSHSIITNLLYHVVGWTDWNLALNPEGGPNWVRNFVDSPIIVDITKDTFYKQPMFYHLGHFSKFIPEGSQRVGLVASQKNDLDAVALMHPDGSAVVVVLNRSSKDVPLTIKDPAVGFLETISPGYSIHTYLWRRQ
Procedure, shortened: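 Normal human glucocerebrosidase (0.2 nM) with blue fluorogenic substrate (80 uM final) in citrate/phosphate pH 5.9 with 10mM sodium taurocholate, 0.01% tween-20; 40 min RT, NaOH/glycine stop; fluorescence Ex 365/Em 440; AC50 from a titration from 0.6 nM upwards.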

[2] = AP1 Signaling Pathway (AID 357; active = well fitted curve in either direction with a large enough effect, not every such curve was filed as active;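 note: ME-180 reporter cells stimulated with EGF at its EC50 level; % is set by controls: 0 for no effect and ±100 for the full control effect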); settings: ME-180 AP-1-bla reporter, EGF-induced, beta-lactamase ratio, 5 h; at 7.69 µM (top of the series) unless noted
Procedure, shortened: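 AP-1-bla ME-180 cells, Opti-MEM + 0.5% dialyzed FBS, plated overnight 37 °C. Cpd titration + EC50 EGF, 5 h 37 °C. CCF4 2.5 h RT; ex 405, em 460/530 ratio → %activity, AC50.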

[3] = NFAT Signaling Pathway (AID 444; active = well fitted curve in either direction with a large enough effect, not every such curve was filed as active;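 note: carbachol stimulus at about its EC50 of 1 µM final; % is set by controls: 0 for no effect and ±100 for the full control effect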); settings: Jurkat NFAT-bla M1, carbachol, beta-lactamase ratio, 5 h; at 7.69 µM (top of the series) unless noted
Procedure, shortened: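 Jurkat cells with NFAT-driven β-lactamase reporter and co-expressed M1 receptor, stimulated with carbachol (final 1 uM, ~EC50), compound titration, 5 h at 37 °C. CCF4 loaded 1 h at RT; 460/530 nm ratio gave %activity and AC50.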

[4] = Stat Signaling Pathway (AID 446; active = well fitted curve in either direction with a large enough effect, not every such curve was filed as active;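 note: ME-180 cervical cancer cells given 40 pM IL-6 alongside compound; SIE-controlled beta-lactamase reporter measured as 460/530 nm FRET emission ratio; % is set by controls: 0 for no effect and ±100 for the full control effect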); settings: ME-180 (cervical carcinoma) SIE beta-lactamase reporter, IL-6 stimulated, 5 h; at 7.69 µM (top of the series) unless noted
Procedure, shortened: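 Normalization used AC90 stimulation (300 pM IL-6) and AC90 inhibition (125 nM pan-JAK inhibitor at 40 pM IL-6). The underlying signal is SIE-driven beta-lactamase in ME-180 cells after 5 h IL-6 exposure with compound.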

[5] = target: Glucocorticoid receptor (Homo sapiens) (UniProt P04150); assay: GR-GFP Redistribution (AID 450;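 active = compounds whose dose series gives a full or clear partial fitted curve of increased nuclear translocation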; note: potency is the fitted concentration of half-maximal effect); settings: U2OS GR-GFP nuclear translocation, laser cytometry, 2 h
Chain of Glucocorticoid receptor (Homo sapiens) (P04150 whole entry, looked up, the tested form may be a part): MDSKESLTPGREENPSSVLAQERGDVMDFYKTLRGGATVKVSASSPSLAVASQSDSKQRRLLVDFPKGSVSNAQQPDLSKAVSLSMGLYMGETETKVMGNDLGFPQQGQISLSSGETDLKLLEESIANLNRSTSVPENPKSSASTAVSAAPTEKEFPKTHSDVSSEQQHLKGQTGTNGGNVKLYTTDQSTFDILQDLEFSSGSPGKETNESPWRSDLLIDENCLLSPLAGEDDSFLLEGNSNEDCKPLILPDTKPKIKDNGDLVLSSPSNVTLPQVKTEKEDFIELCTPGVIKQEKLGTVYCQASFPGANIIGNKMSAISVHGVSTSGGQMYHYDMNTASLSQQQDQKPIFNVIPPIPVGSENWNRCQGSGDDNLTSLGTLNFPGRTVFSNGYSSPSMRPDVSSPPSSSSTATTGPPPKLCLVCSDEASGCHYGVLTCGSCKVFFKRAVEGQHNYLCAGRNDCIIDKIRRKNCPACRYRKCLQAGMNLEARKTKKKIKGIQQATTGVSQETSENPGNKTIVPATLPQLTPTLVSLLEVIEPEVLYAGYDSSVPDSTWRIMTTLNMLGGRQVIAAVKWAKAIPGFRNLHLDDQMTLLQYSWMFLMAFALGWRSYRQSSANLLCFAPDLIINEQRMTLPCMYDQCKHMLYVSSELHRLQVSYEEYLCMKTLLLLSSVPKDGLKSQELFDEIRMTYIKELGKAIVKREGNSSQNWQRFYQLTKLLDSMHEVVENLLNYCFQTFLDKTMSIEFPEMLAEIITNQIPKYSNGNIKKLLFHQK

[6] = target: Glucocorticoid receptor (Homo sapiens) (UniProt P04150); assay: GR-EFC Redistribution (AID 451; calls by dose curve; note: potency is the fitted concentration of half-maximal effect); settings: CHO-K1 GR-EFC translocation, beta-gal luminescence, 2 h
Procedure, shortened: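 CHO-K1 cells expressing nuclear EA and GR-ED fragments of b-gal; compounds titrated up to 46 uM final, 2 h at 37 C. GR nuclear translocation read as complemented b-gal luminescence after 1 h RT detection.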

[7] = target: Mitogen-activated protein kinase 10 (Mus musculus) (UniProt Q61831); assay: JNK3 AlphaScreen Assay (AID 530; active = well fitted curve in either direction with a large enough effect, not every such curve was filed as active;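 note: kinase came from lysate of stimulated human HepG2 cells; signal reports phosphorylation of biotinylated GST-cJun 1-79 at Ser73 with 10 µM ATP; % is set by controls: 0 for no effect and ±100 for the full control effect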)
Procedure, shortened: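 Activity was read by AlphaScreen after JNK3-containing HepG2 lysate (cytokine pre-activated) phosphorylated biotinylated GST-cJun with 10 uM ATP at room temperature. Phospho-Ser73 cJun antibody with Protein-A acceptor beads provided detection.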

[8] = target: 3',5'-cyclic-AMP phosphodiesterase 4B (Homo sapiens) (UniProt Q07343); assay: qHTS Assay for Inhibitors of PDE-IV (AID 607; active = well fitted activation curve with a large enough effect in the main read-out, with a control signal flat, not every such curve was filed as active; note: % of control where 0% means no effect)
Chain of 3',5'-cyclic-AMP phosphodiesterase 4B (Homo sapiens) (Q07343 whole entry, looked up): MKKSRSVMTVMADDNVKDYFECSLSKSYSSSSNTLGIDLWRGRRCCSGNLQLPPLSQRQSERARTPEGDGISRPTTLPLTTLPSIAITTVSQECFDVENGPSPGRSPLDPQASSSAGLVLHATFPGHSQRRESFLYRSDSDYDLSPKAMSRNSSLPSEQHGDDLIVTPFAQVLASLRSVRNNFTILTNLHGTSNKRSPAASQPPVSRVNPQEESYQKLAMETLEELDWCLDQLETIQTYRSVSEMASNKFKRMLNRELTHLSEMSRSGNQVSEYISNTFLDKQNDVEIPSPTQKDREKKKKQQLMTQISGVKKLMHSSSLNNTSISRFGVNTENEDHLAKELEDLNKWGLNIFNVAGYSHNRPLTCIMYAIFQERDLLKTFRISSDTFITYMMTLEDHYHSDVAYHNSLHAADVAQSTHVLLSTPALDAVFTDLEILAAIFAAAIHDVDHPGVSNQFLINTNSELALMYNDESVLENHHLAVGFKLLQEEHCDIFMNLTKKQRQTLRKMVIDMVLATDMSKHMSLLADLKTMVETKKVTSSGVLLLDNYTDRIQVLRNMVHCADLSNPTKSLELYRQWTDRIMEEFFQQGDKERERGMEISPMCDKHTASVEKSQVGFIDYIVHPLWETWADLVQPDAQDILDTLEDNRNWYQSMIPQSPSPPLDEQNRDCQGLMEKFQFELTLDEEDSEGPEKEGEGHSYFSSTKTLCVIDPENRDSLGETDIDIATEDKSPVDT
Procedure, shortened: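 HEK293 ACTOne cells with CNG channel (1000/well), endogenous PDE4; membrane potential dye, compounds up to 22.9 uM final. Fluorescence Ex 535/Em 590; RO 20-1724 (100 uM final) as reference.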

[9] = target: Dual specificity protein kinase CLK4 (Homo sapiens) (UniProt Q9HAZ1); assay: qHTS Assay for Inhibitors of CDC-like Kinase 4 (Kinase-Glo Assay) (AID 1770); note: nearly all actives have a fitted effect of over 65% in size; note: potency is the fitted concentration of half-maximal effect
Chain of Dual specificity protein kinase CLK4 (Homo sapiens) (Q9HAZ1 whole entry, looked up): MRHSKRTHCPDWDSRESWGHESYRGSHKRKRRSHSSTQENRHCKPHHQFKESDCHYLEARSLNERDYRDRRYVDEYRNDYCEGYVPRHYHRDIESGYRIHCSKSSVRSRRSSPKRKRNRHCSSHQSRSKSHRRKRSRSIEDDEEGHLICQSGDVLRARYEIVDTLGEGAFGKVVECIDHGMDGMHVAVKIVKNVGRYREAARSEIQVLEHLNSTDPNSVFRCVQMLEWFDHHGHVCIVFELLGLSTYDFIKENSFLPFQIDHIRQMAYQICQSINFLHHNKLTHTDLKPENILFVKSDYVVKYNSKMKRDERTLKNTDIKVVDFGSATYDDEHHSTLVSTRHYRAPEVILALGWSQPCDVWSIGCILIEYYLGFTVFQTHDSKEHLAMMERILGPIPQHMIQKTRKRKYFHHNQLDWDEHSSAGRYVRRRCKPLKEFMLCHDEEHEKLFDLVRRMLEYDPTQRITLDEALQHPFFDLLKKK
Procedure, shortened: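 Readout: Kinase-Glo luminescence from ATP left after a 4.5 h room-temperature reaction of 25 nM Clk4 with 100 uM RS peptide and 1 uM ATP (final). Buffer: 25 mM Tris pH 7.5, 10 mM MgCl2.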

[10] = target: Dual specificity protein kinase CLK4 (Homo sapiens) (UniProt Q9HAZ1); assay: qHTS Assay for Inhibitors of CDC-like Kinase 4 (ADP-FP Assay) (AID 1795); note: nearly all actives have a fitted effect of over 60% in size; note: potency is the fitted concentration of half-maximal effect
Procedure, shortened: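 FP readout: Orange Transcreener ADP2 tracer (4 nM) plus ADP antibody, read after 30 min at room temperature. Kinase step: 6.25 nM Clk4, 100 uM RS peptide, 1 uM ATP, pH 7.5, 1 h.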

[11] = target: Ubiquitin carboxyl-terminal hydrolase 1 (Homo sapiens) (UniProt O94782); assay: Inhibitors of USP1/UAF1: Pilot qHTS (AID 504865);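 note: rhodamine fluorescence freed from ubiquitin-rhodamine substrate followed over time; top concentration of the series differs between compounds; % is set by controls: 0 for no effect and ±100 for the full control effect; nearly all actives have a fitted effect of over 35% in size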
Chain of Ubiquitin carboxyl-terminal hydrolase 1 (Homo sapiens) (O94782 whole entry, looked up): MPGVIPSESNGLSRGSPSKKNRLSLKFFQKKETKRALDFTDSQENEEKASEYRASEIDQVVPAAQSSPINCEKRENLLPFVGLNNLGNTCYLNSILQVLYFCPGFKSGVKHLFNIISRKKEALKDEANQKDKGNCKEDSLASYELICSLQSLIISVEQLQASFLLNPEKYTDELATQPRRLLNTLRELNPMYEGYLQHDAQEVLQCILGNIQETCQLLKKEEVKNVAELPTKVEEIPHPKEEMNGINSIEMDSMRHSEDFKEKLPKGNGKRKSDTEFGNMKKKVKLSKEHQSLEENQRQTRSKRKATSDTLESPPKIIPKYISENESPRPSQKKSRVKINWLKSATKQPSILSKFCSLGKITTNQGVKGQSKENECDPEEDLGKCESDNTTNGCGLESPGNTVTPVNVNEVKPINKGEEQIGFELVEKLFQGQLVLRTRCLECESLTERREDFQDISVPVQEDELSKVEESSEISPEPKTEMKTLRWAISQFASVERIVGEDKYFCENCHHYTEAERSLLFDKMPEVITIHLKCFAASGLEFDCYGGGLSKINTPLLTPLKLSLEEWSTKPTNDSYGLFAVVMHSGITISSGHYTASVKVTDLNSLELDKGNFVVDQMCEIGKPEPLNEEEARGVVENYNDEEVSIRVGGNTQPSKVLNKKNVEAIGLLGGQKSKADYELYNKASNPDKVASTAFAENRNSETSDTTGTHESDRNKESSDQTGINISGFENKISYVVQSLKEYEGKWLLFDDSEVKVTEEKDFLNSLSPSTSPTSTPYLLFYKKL
Procedure, shortened: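 1nM USP1/UAF1 + cpd, 15 min RT; start w/ Ub-Rho 150nM final; kinetic FL 480/540 nm, 6 reads q60 s. Buffer 50mM HEPES pH 7.8, 0.5mM EDTA, 1mM TCEP, 0.01% Tween-20, 0.1 mg/ml BSA.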

[12] = target: Cytochrome P450 1A2 (Homo sapiens) (UniProt P05177); assay: p450-cyp1a2 (AID 410; calls by dose curve; note: potency is the fitted concentration of half-maximal effect)
Chain of Cytochrome P450 1A2 (Homo sapiens) (P05177 whole entry, looked up): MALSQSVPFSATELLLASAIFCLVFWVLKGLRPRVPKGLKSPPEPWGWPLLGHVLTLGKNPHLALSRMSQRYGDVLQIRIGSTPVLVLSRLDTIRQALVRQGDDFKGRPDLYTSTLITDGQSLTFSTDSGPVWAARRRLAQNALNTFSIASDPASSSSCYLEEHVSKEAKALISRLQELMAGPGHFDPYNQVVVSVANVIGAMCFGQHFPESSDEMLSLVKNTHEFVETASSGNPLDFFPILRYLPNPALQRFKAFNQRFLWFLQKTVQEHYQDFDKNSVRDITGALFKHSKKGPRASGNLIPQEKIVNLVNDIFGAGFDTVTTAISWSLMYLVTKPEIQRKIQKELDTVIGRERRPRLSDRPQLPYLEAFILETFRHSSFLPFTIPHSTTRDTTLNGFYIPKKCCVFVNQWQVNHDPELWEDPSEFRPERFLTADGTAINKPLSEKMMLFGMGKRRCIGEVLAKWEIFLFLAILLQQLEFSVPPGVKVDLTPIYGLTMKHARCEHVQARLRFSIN
Procedure, shortened: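 O-Demethylation of luciferin 6' methyl ether by human CYP1A2 is monitored as luciferase luminescence. Substrate sits at Km (100uM); enzyme is 20nM. Values are scaled to 57 uM furafylline as maximal inhibition.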

[13] = target: Cytochrome P450 3A4 (Homo sapiens) (UniProt P08684); assay: qHTS Assay for Inhibitors and Substrates of Cytochrome P450 3A4 (AID 884); note: potency is the fitted concentration of half-maximal effect; nearly all actives have a fitted effect of over 50% in size
Chain of Cytochrome P450 3A4 (Homo sapiens) (P08684 whole entry, looked up): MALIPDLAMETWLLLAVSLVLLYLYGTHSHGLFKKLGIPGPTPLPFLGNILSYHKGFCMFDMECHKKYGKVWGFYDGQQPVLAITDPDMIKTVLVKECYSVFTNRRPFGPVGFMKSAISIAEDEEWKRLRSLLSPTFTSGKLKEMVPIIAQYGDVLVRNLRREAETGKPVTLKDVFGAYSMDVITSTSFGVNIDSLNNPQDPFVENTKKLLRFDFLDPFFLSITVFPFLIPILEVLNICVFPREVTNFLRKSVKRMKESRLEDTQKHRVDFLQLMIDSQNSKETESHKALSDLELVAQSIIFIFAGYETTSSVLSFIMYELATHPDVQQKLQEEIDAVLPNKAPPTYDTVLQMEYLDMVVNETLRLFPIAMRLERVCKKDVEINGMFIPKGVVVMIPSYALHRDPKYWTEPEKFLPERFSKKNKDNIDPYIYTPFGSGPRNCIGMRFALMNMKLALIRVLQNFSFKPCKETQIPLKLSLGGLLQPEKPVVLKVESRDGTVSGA
Procedure, shortened: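 Luminescent readout of luciferin produced by CYP3A4 (20 nM) dealkylation of Luciferin-PPXE, 25 uM (its KM). NADPH-driven reaction ran 60 min at RT after 10 min compound preincubation; data scaled to 57 uM ketoconazole as 100% inhibition.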

[14] = target: Cytochrome P450 3A4 (Homo sapiens) (UniProt P08684); assay: qHTS Assay for Activators of Cytochrome P450 3A4 (AID 885); note: nearly all actives have a fitted effect of over 65% in size
Procedure, shortened: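 Human CYP3A4 dealkylates Luciferin-PPXE to luciferin, which luciferase detection converts to light. Substrate was at its KM (25uM), buffer 200mM KPO4, reaction 60 min at RT.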

[15] = qHTS Assay for Lipid Storage Modulators (AID 1519; calls by dose curve); settings: Drosophila S3 cells, BODIPY lipid droplet/cell ratio, laser cytometry, cells loaded with oleic acid
Procedure, shortened: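 Cells seeded at 5,000 per well were treated with compounds over a concentration series and loaded with oleic acid (400 uM, as added). Lipid droplet fluorescence (488 nm excitation, 500-530 nm channel) was read by laser-scanning cytometry and normalized to 20 uM Triacsin C.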

| Structure (SMILES) | Potency [1] | activity change, negative = inhibition [2] | activity change, negative = inhibition [3] | activity, negative = inhibition [4] | Potency [5] | Potency [6] | Potency [7] | Potency [8] | Potency [9] | Potency [10] | Potency [11] | Potency [12] | Potency [13] | Potency [14] | activity change, negative = inhibition ([15]; at 57.5 µM (top of the series)) | max response ([15]; measured here: cell count channel max response) | max response ([15]; measured here: lipid channel max response) |
| --- | --- | --- | --- | --- | --- | --- | --- | --- | --- | --- | --- | --- | --- | --- | --- | --- | --- |
| Cc1cnc(CNc2cc(-c3ccc4c(c3)OCO4)ncn2)cn1 | > 11.4 µM (inactive) | -3.49% (inactive) | 7.15% (inactive) | -3.34% (inactive) | > 46 µM (inactive) | > 46 µM (inactive) | inactive | inactive | 3.98 µM (active) | 12.6 µM (active) | inactive |  |  |  |  |  |  |
| COc1cccc(-c2cncnc2NCc2cccc(C)c2)c1 | > 11.4 µM (inactive) | -11.8% (inactive) | -0.339% (inactive) | -10.4% (inactive) | > 46 µM (inactive) | > 46 µM (inactive) | inactive |  | 31.6 µM (active) |  | inactive | 2 µM (active) | 0.398 µM (active) | inactive |  |  |  |
| CCCCCCCNS(=O)(=O)c1cccc2c(Cl)cccc12 |  |  |  |  | > 46 µM (inactive) | > 46 µM (inactive) |  |  |  |  |  | 6.31 µM (active) | 7.94 µM (active) | inactive |  |  |  |
| COCCn1c(=O)cnc2cnc(OCc3ccccc3)nc21 | > 11.4 µM (inactive) | -3.32% (inactive) | -3.92% (inactive) | 3.06% (inactive) | > 9.22 µM (inactive) | > 46 µM (inactive) | inactive | inactive |  |  |  |  |  | inactive |  |  |  |
| CCNc1ncc2nc(-c3ccc(F)cc3)c(=O)n(Cc3ccc(F)cc3)c2n1 | > 11.4 µM (inactive) |  | 18.8% (inactive) |  | > 9.22 µM (inactive) | > 46 µM (inactive) | inactive | inactive | inactive | inactive |  | 20 µM (active) |  |  |  |  |  |
| COc1ccccc1CNc1ncncc1-c1ccc(C(=O)N(C)C)cc1 | > 11.4 µM (inactive) | -10.9% (inactive) | 1.11% (inactive) | 9.05% (inactive) | > 46 µM (inactive) | > 46 µM (inactive) | inactive | inactive | 12.6 µM (active) |  | inactive | 12.6 µM (active) | 2.51 µM (active) | inactive |  |  |  |
| COc1cccc(Nc2ncc3nc(CCc4ccccc4)c(=O)n(Cc4cccs4)c3n2)c1 | > 11.4 µM (inactive) |  |  | -28.9% (inactive) |  | > 46 µM (inactive) | inactive | inactive | inactive | inactive | inactive | 3.16 µM (active) |  |  |  |  |  |
| CS(=O)(=O)Nc1cccc(-c2cncnc2-n2ccnc2)c1 | > 11.4 µM (inactive) | 7.32% (inactive) | 14.5% (inactive) | 14.6% (inactive) | > 46 µM (inactive) | > 46 µM (inactive) | inactive |  |  | inactive | inactive | 15.8 µM (active) | 7.94 µM (active) | inactive |  |  |  |
| Cc1noc(C)c1-c1cncnc1-n1ccnc1 | > 11.4 µM (inactive) | 0.604% (inactive) | -5.32% (inactive) | 12.7% (inactive) | > 46 µM (inactive) | > 46 µM (inactive) | inactive | inactive | inactive | inactive | inactive |  |  |  |  |  |  |
| N=c1ccn2c(n1)OC1C(O)C(CO)OC12 (centres undefined) |  |  |  |  |  |  |  |  |  |  | inactive |  |  |  | 3.87% (inactive) and 5.45% (inactive) | 0.631% and 1.94% | 7.88% and 22.5% |
| N#Cc1cccc(-c2nccc(NCc3cccnc3)n2)c1 | > 11.4 µM (inactive) |  | 16.5% (inactive) | 0.752% (inactive) | > 46 µM (inactive) | > 46 µM (inactive) | inactive |  | 14.1 µM (active) |  | inactive | 0.251 µM (active) | 0.794 µM (active) | inactive |  |  |  |
| CCNc1ncc2nc(-c3ccc(F)cc3)c(=O)n(-c3ccccc3)c2n1 | > 11.4 µM (inactive) |  |  |  | > 9.22 µM (inactive) | > 46 µM (inactive) | inactive |  | inactive | inactive | inactive | 0.398 µM (active) |  |  |  |  |  |
| Cn1c(=O)c(CCc2ccccc2)nc2cnc(N3CCOCC3)nc21 | > 11.4 µM (inactive) | -10.6% (inactive) | 10.9% (inactive) | 1.67% (inactive) | > 9.22 µM (inactive) | > 46 µM (inactive) | inactive | inactive | inactive | inactive | inactive |  |  |  |  |  |  |
| N#Cc1cccc(-c2cncnc2NCc2cccnc2)c1 | > 11.4 µM (inactive) | 13% (inactive) | -3.61% (inactive) | 6.63% (inactive) | > 46 µM (inactive) | > 46 µM (inactive) | inactive | inactive | inactive | inactive | inactive | 5.01 µM (active) | 1.26 µM (active) | inactive |  |  |  |
